In PubChem BioAssay AID504861 (Broad Institute, 2011):
Out of some 1,200 compounds screened, about 290 (24%) were called active. Inconclusive results (about 3%) are left out.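 The calls were made as follows: active = compounds lowering cell viability signal with fitted half-maximal concentration at most ten times their highest tested concentration; inconclusive = flat fit with 30 to 70% signal loss, or poor fit; inactive = the rest.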 These entries were drawn from the full list. A call without a number means that no potency is given here. Potency and affinity values are given separately.

Experiment: cytotoxicity in HEK293T cells – cell-based, CellTiter-Glo luminescence, cherry-picks, cytotoxicity control for LMP1 NF-kB inhibitor project, dose response (AID 504861)
Settings: HEK293T viability, CellTiter-Glo ATP luminescence, 48 h; series mostly up to 26 µM

SMILES | outcome
CCOC(=O)c1sc(NC(=O)CNCc2ccccn2)c(C(=O)OCC)c1C | inactive
Cc1ccc(-n2ccc(=O)c(C(=O)Nc3ccc(S(=O)(=O)N4CCOCC4)cc3)n2)cc1 | inactive
Cc1ccnc(NC(=O)c2sc3ccccc3c2Cl)c1 | inactive
Oc1c(N=NC(=S)Nc2ccccc2F)c2ccccc2n1Cc1ccccc1 | inactive
Cc1ccc(S(=O)(=O)NC(CC(C)C)C(=O)NCC(c2ccco2)N2CCCCC2)cc1 (stereo not given) | inactive
CCCCCn1c(N2CCOCC2)nc2c1c(=O)n(CC(N)=O)c(=O)n2C | inactive
O=C(NCCOc1ccccc1)c1ccc2c(c1)OCO2 | inactive
C(=Cc1nc2ccccc2o1)c1ccc2c(c1)OCO2 | inactive
Cc1cc(C)c(OCCn2ccnc2)c(C)c1 | inactive
COc1ccc2oc(C(=O)NCCc3ccccc3)c(C)c2c1 | inactive
COc1ccc(-c2nnc(NC(=O)c3ccc(S(=O)(=O)N4CCCc5ccccc54)cc3)o2)cc1 | inactive
O=C1N[C@@H](Cc2c[nH]c3ccccc23)COC(=O)[C@H](Cc2ccc(F)cc2)C/C=C\C[C@H]1CC(=O)N(CCO)Cc1ccccc1 | inactive
Cc1sc2ncnc(N3CCC(C(=O)Nc4ccccc4C(C)(C)C)CC3)c2c1C | inactive
Cc1sc2ncn(CC(=O)N3CCC(C(N)=O)CC3)c(=O)c2c1S(=O)(=O)N1CCOCC1 | inactive
O=c1oc2ccccc2c(O)c1/C=N/c1ccccn1 | inactive
CC1(C)Cc2nc3sc4c(SCC(=O)O)ncnc4c3cc2CO1 | inactive
COc1ccc(C(=O)N2CC(=O)Nc3ccccc32)cc1S(=O)(=O)N1CCCC1 | inactive
CCOc1ccc(S(=O)(=O)N2CCC(C(=O)NCCc3ccc(S(N)(=O)=O)cc3)CC2)cc1 | inactive
CCOc1ccc(NC(=S)N=Nc2c(O)[nH]c3ccccc23)cc1 | inactive
CSc1oc(-c2ccc(F)cc2)nc1S(=O)(=O)c1ccc(F)cc1 | inactive
O=C(CN1C(=O)C2C3C=CC(C3)C2C1=O)NCCC1=CCCCC1 (stereo not given) | inactive
O=C(Cc1ccc(Cl)cc1)NCC(=O)N1CCCCC1 | inactive
CCCCN1C2CCCC1CC(NC(=O)C1CCCCC1)C2 (stereo not given) | inactive
Cc1ccc(C(=O)Nc2nnc(SCC(=O)N3CCCc4ccccc43)s2)cc1 | inactive
CCc1sc(C(=O)Nc2nc(-c3ccccn3)cs2)cc1C | inactive
Cc1cccc(CNc2ncnc3ccc(-c4ccoc4)cc23)c1 | inactive
COCCn1c(C)cc(C(=O)CSc2nnc3ccccn23)c1C | inactive

SMILES | outcome
Cc1ccc(S(=O)(=O)N2c3ccccc3-c3c(ssc3=S)C2(C)C)cc1 | inactive
Nc1ncnc2c1c(-c1ccc(Oc3ccccc3)cc1)cn2C1CCCC1 | inactive
O=C(Nc1cc(C(F)(F)F)cc(C(F)(F)F)c1)Nc1cnn(-c2ccc([N+](=O)[O-])cc2)c1C(F)(F)F | inactive
CCOc1ccc(NC(=O)c2ccc(N3CC4CC(C3)c3cccc(=O)n3C4)c(NC(=O)c3cccnc3)c2)cc1 (stereo not given) | inactive
Cc1cccc(S(=O)(=O)N2CCCc3ccccc32)c1 | inactive
COc1ccc(OC)c(NC(=O)COc2coc(CN3CCc4ccccc43)cc2=O)c1 | inactive
Nc1ccc(CCNc2ncnc3c2ncn3[C@@H]2O[C@H](CO)[C@@H](O)[C@H]2O)cc1 | inactive
COc1ccc(-c2cc(C(F)(F)F)n3nc(C(=O)N4CCOCC4)nc3n2)cc1 | inactive
O=C(Nc1ccc2c(c1)C(=O)OC2)c1ccc(C(F)(F)F)cc1 | inactive
O=C(Cn1nc(C(F)(F)F)c2c1CCC2)NC1CCCCC1 | inactive
O=[N+]([O-])c1cc(/C=N\O)ccc1Oc1ccc(F)cc1 | inactive
O=C(NNC(=S)Nc1ccc(Cl)c(Cl)c1)c1ccccn1 | inactive
COc1cc2cc(C(=O)Nc3ccc4c(c3)OCCO4)[nH]c2cc1OC | inactive
CC(=O)Nc1ccc(NC(=O)C(c2ccccc2)c2ccccc2)cc1 | inactive
COCCCn1cnnc1SCC(=O)Nc1ccc(S(=O)(=O)N2CCCC2)cc1 | inactive
CC1CCN(C(=O)/C(=C\c2cccs2)NC(=O)c2ccccc2)CC1 | inactive
COc1ccc(C=C2OC(=O)C(C(C)=O)=C2O)cc1 | inactive
Cc1cc(C(=O)CN2C(=O)c3ccccc3C2=O)c(C)n1Cc1cccs1 | inactive
Cc1cccc(C)c1NC(=O)CN(C)CC(=O)Nc1ccccc1Oc1ccccc1 | inactive
COCCn1c(SCC(=O)NCc2ccco2)nnc1-c1c[nH]c2ccccc12 | inactive
c1ccc(OCCSc2nnc3sc4ccccc4n23)cc1 | inactive
CC(C)Oc1ccc(C2CC(=O)NC2=O)cc1 (stereo not given) | inactive
COCC(=O)N(C)c1nnc(-c2ccccn2)s1 | inactive
CCOC(=O)c1c2c(n(C)c1C)C(=O)C(=O)c1ccc(Br)cc1-2 | inactive
CCOC(=O)N1CCC(n2c(=S)[nH]c3ccccc3c2=O)CC1 | inactive
N#CC(C#N)c1ccnc2ccccc12 | inactive
O=C(O)/C=C/c1ccc(Cn2ccnc2)cc1 | inactive

SMILES | outcome
Cc1ccc(C(=O)Nc2cccc(C(F)(F)F)c2)cc1Nc1ncnc2nc[nH]c12 | inactive
CCN1CCN(Cc2ccc(NC(=O)c3ccc(C)c(NC(=O)c4ccno4)c3)cc2C(F)(F)F)CC1 | inactive
CCN1CCN(Cc2ccc(NC(=O)c3ccc(C)c(NC(=O)N4CCNC4=O)c3)cc2C(F)(F)F)CC1 | inactive
Cc1ccc(C(=O)Nc2cccc(C(F)(F)F)c2)cc1NC(=O)c1ccno1 | inactive
CCN1CCN(Cc2ccc(NC(=O)c3ccc(C)c(NC(=O)c4cccc5[nH]ccc45)c3)cc2C(F)(F)F)CC1 | inactive
CCN1CCN(Cc2ccc(NC(=O)c3ccc(C)c(NC(=O)c4nccn4C)c3)cc2C(F)(F)F)CC1 | inactive
COc1cccc(CC(=O)NNC(=O)c2ccc3c(c2)OCO3)c1 | inactive
COC(=O)c1c(O)ccc(Oc2ccccc2)c1C(=O)OC | inactive
CCC(=O)NC(=S)Nc1ccccc1C(F)(F)F | inactive
N#CC1=C(N)N2C(=C(C#N)C1c1cccc(Br)c1)Nc1ccccc12 (stereo not given) | inactive
C[C@@H](C(=O)Nc1ccc2c(c1)OCCO2)n1c(=O)[nH]c2ccccc2c1=O | inactive
Cc1nnc(SCC(=O)N2CCC(c3noc4ccc(F)cc34)CC2)s1 | inactive
S=C1SCN(Cc2ccco2)CN1Cc1ccco1 | inactive
O=C(CN(Cc1cccs1)C(=O)CNS(=O)(=O)c1ccccc1)NCc1ccco1 | inactive
COC(=O)c1ccc2nc(-c3cccc(N)c3)cn2c1 | inactive
Cc1ccc(S(=O)(=O)N2CCN(C(=O)CSc3nnnn3C)C2)cc1 | inactive
O=C(O)C1CC(=O)N(c2ccc(Br)cc2)C1 (stereo not given) | inactive
CCOc1ccc(C(=O)NC(=S)N(Cc2ccccc2)Cc2ccccc2)cc1 | inactive
COCCn1c(C)cc(C(=O)COc2ccc(C)nc2[N+](=O)[O-])c1C | inactive
C=CCN(c1ccc(C(=O)Nc2ccc3c(c2)n(C)c(=O)n3C)cc1)S(C)(=O)=O | inactive
CC(C)N1CCN(c2ccc(OC[C@H]3CO[C@](Cn4cncn4)(c4ccc(Cl)cc4Cl)O3)cc2)CC1 | inactive
CC(C)Oc1ccc(C(=O)Nc2nnc(SCC(=O)N3CCOCC3)s2)cc1 | inactive
CCOc1ccc(N/C=C/C(=O)c2ccccc2)cc1 | inactive
Clc1cccc(CN2CCCCCC2)c1 | inactive
CC(=O)c1ccc(N2CCN(c3ccnc4cc(Cl)ccc34)CC2)cc1 | inactive
c1ccc(C2c3[nH]c4ccccc4c3CCN2Cc2cccn2-c2ccccn2)nc1 (stereo not given) | inactive
Cn1c(=O)c2ncn(CC(=O)O)c2n(C)c1=O | inactive

SMILES | outcome
Cc1cc(C)c(S(=O)(=O)Nc2nnc(CC(C)C)s2)c(C)c1 | inactive
CCn1c(=O)c2c(cnn2C)c2ccccc21 | inactive
COc1cc(Cl)cc(C(c2c(C(=O)O)[nH]c3ccccc23)c2c(C(=O)O)[nH]c3ccccc23)c1O | inactive
O=C1CC(c2ccccc2)Oc2ccccc21 (stereo not given) | inactive
CCOC(=O)c1c(NC(=O)C2C3CCC(O3)C2C(=O)O)sc(C)c1-c1ccc(F)cc1 (stereo not given) | inactive
Cc1nc2sc(C(N)=O)c(N)c2c2c1CCCC2 | inactive
O=C(NC(Cc1c[nH]c2ccccc12)C(=O)Nc1ccc(F)c([N+](=O)[O-])c1)c1cccs1 (stereo not given) | inactive
COCC(=O)N1CCC(Oc2ccc(C(=O)N3C[C@H]4CC[C@H]3C4)cc2)CC1 | inactive
CC1=C(C(=O)OCc2ccc3c(c2)OCO3)C(c2ccc(Cl)cc2)NC(=O)N1 (stereo not given) | inactive
COc1ccc(N2Cc3cccc(C(=O)NC(C)CCc4ccco4)c3C2=O)cc1 (stereo not given) | inactive
COc1ccc(CCNC(=O)CSC(=O)c2ccccc2)cc1OC | inactive
CCCN(CC1CC1)c1nc(C)nc(Nc2c(Cl)cc(Cl)cc2Cl)c1Cl | inactive
CC(C)Nc1nnc(SCC(=O)c2c(N)n(Cc3ccccc3)c(=O)n(C)c2=O)s1 | inactive
COc1cccc(C(=O)OCn2nnc3ccccc3c2=O)c1OC | inactive
COc1ccc(C(=O)Nc2ccc(N3CCN(C(=O)c4ccccc4C)CC3)cc2)cc1 | inactive
COc1ccc2sc3c(=O)[nH]c4ccccc4c3c2c1 | inactive
CCOc1ccccc1C(=O)N[C@H](C(=O)OCc1cc([N+](=O)[O-])cc2c1OCOC2)C(C)C | inactive
Cc1ccc(S(=O)(=O)N2CCCCC2)cc1NC(=O)CNc1ccccc1N1CCCC1=O | inactive
O=C(c1ccc(Cl)cc1)N1CCN(CCOc2ccccc2)CC1 | inactive
Cn1c(CC(=O)Nc2ccc(F)cc2)nnc1SCC(=O)Nc1nncs1 | inactive
Cc1cccc(/C=N/NC(=O)CNc2cccc3ccccc23)n1 | inactive
O=C(O)c1ccc(C=NNC(=O)c2cccc3ccccc23)cc1 | inactive
O=C(/C=C/Nc1cccc(C(F)(F)F)c1)C(F)(F)F | inactive
O=C(CN1C(=O)c2ccccc2S1(=O)=O)c1ccccc1F | inactive
